RGS4 inhibitor = inhibitors of human regulator of G protein signaling 4; AID 504845; P49798; Potency, µM (series often up to 114 µM), without a hit: at the highest dose activity change, negative = inhibition, hits mostly inhibitors; Transcreener GDP fluorescence polarization, RGS4-accelerated GTP hydrolysis; hit rate 0.039% among 390,000; active = well fitted curve in the direction sought with a large enough effect; inconclusive = small, poorly fitted or top-dose-only effect, or another doubt; inactive = no such curve, though single readings can be large; an effect the other way counts as inactive or inconclusive; also: potency is read from the fitted curve at half-maximal effect; % is scaled to controls: 0 for no effect and ±100 for the full control effect; nearly all actives have a fitted effect of over 75% in size
Target sequence (P49798 whole entry, looked up): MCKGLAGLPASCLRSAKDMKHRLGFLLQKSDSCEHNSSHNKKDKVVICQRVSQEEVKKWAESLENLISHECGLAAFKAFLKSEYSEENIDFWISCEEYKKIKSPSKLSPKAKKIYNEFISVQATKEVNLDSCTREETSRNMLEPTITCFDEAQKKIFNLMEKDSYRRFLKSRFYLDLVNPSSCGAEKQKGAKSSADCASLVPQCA
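MLSMR compounds (23 nl, pin-transferred) preincubated 10 min at room temperature with a 500nM (2x) first reagent, then RGS4 at 900nM (2x) plus Transcreener GDP mix added; fluorescence polarization (620/688 nm) read before and after 90 min at 30 °C.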
Akt phos inh = Akt phosphorylation inhibition; AID 651550; hit rate 0.32% among 360,000; activity change, % for hits at 50 µM; Neuro2A IGF-stimulated pAkt S473 HTRF, 20 min; active compounds read low; in the data active = activity change below about -80%; inconclusive = mostly about -51% to -80%; also: % is scaled to controls: 0 for no effect and ±100 for the full control effect
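Single-point screen (50 µM final compound) in Neuro2A cells stimulated 20 min with 6 nM IGF at 37 deg C. After lysis, Ser473-phosphorylated Akt read by HTRF (ex 330 nm, em 615/665 nm) as the 665/615 ratio.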
GRP78 ERSR act = ER stress response induction in glioma; U87-MG GRP78 promoter luciferase reporter, 16 h; Potency, µM, without a hit: at the highest dose activation, actives largely listed as activators; hit rate 0.02% among 420,000; AID 602332; active = well fitted curve in the direction sought with a large enough effect; inconclusive = small, poorly fitted or top-dose-only effect, or another doubt; inactive = no such curve, though single readings can be large; an effect the other way counts as inactive or inconclusive; also: potency is read from the fitted curve at half-maximal effect; series mostly up to about 76 µM; % of control where 0% means no effect; nearly all actives have a fitted effect of over 35% in size
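ERSR induction read as luciferase luminescence (Bright-Glo, 10 min at room temperature) in stably transfected human U87-MG glioma cells exposed to compounds for 16 h, using GRP78 as sensor.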
Six1-Eya2 blk = blocks human Six1 binding to Eya2; hit rate 0.56% among 360,000; activity change, % (concentration not given with the values); Q15475+O00167; AlphaScreen GST-Six1/His-Eya2 binding, biochemical; active compounds read low; also: % is scaled to controls: 0 for no effect and ±100 for the full control effect
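Homogeneous AlphaScreen proximity assay pairing GST-Six1 with His-tagged Eya2 (added as 5X mix: 250 nM and 500 nM) in 50 mM Tris pH 8.0, 300 mM NaCl, 1 mM TCEP. Glutathione donor and nickel acceptor beads; 1 h, 37 °C, dark.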
CtBP-E1A blk = blocks the CtBP interaction with E1A | activity change, % (no concentration beside the values) | hit rate 0.49% among 340,000 | AlphaScreen GST-E1A/His-CtBP binding, 1536-well; active compounds read low | AID 651724; also: % is scaled to controls: 0 for no effect and ±100 for the full control effect
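Steps: dispense buffer (Tris pH 8.0, NaCl 300 mM, TCEP 1 mM, BSA, Tween 20); add 5X protein mix (GST-E1A, His-CtBP, 125 nM each); pin 23 nL compound; 2 h at 37 °C, dark; add 5X beads (50 ug/mL); 1 h; read.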
An asterisk follows results filed as active; [ ] = dose if it differs, or a comment. The list is not random: actives were taken first. Their share in the collection is about 0.88%. Rule as the data show it, unless noted: active = activity change below about -65%; inconclusive = mostly about -30% to -63%; inactive = weaker than that.

Screening c1ccc(-c2nnc(-c3ccccn3)s2)nc1 returned RGS4 inhibitor -31.1%, Akt phos inh inactive, GRP78 ERSR act -11.2%, Six1-Eya2 blk -7.8 and CtBP-E1A blk 0.0.
`Cc1noc(C)c1CC(=O)N1CCOc2c(cc(-c3nc4ccccc4s3)cc2OC2CCOC2)C1` (stereo not given) gave GRP78 ERSR act -0.9%.
For CSc1nc(N)n2nc(C)cc2n1 the results were Akt phos inh inactive, GRP78 ERSR act 0.4%, Six1-Eya2 blk -89.3* and CtBP-E1A blk -92.1*.
Screening NC(=O)NCCC[C@H](N)C(=O)O returned RGS4 inhibitor inactive and GRP78 ERSR act -2.9%.
`CC(=O)O[C@]1(C(=O)CO)[C@@H](C)C[C@H]2[C@@H]3CCC4=CC(=O)C=C[C@]4(C)[C@@]3(F)[C@@H](O)C[C@]21C` gave GRP78 ERSR act -2.6%.
Cc1cccc(NC2=C(NCCO)C(=O)c3ccccc3C2=O)c1 was read as RGS4 inhibitor -17.0%, Akt phos inh inactive, GRP78 ERSR act -0.9%, Six1-Eya2 blk -67.2* and CtBP-E1A blk -24.0.
Screening Cc1n[nH]c(=S)n(/N=C/c2ccccn2)c1=O returned RGS4 inhibitor 6.3%, Akt phos inh inactive, GRP78 ERSR act 3.0%, Six1-Eya2 blk -78.9* and CtBP-E1A blk -86.9*.
Screening CCc1ccc2nc(Nc3nc(COC)cc(=O)[nH]3)nc(C)c2c1 returned RGS4 inhibitor -3.9%, Akt phos inh inactive, GRP78 ERSR act -3.1%, Six1-Eya2 blk -3.0 and CtBP-E1A blk -6.1.
For COc1cc(OC)cc(-c2nc3ccccc3c(=O)o2)c1 the results were RGS4 inhibitor -2.1%, Akt phos inh -99.3%*, GRP78 ERSR act 3.9%, Six1-Eya2 blk -0.5 and CtBP-E1A blk 2.3.
CCC(COC(=O)Nc1cccc(C)c1C)NC(=O)OCC(C)C (stereo not given) was read as RGS4 inhibitor 25.1%, Akt phos inh inactive, GRP78 ERSR act -5.2%, Six1-Eya2 blk 1.4 and CtBP-E1A blk -3.7.
Screening Cc1ccc(-c2nc(CN(Cc3c(C)nn(C)c3C)C(C)C)c(C)o2)o1 returned RGS4 inhibitor 1.6%, Akt phos inh inactive, GRP78 ERSR act -4.6%, Six1-Eya2 blk -89.7* and CtBP-E1A blk -5.8.
For Oc1ccc2ccccc2c1N=Nc1ccccn1 the results were RGS4 inhibitor -30.6%, Akt phos inh inactive, GRP78 ERSR act -5.8%, Six1-Eya2 blk -84.2* and CtBP-E1A blk -73.2*.
For CC(C)n1c(O)c(N=NC(=O)c2ccccc2NS(=O)(=O)c2cccs2)c2ccccc21 the results were RGS4 inhibitor inconclusive, Akt phos inh inactive, GRP78 ERSR act 2.7% and Six1-Eya2 blk -85.8*.
Cc1n[nH]c(=S)n(/N=C/c2cccc([N+](=O)[O-])c2)c1=O was read as RGS4 inhibitor -6.6%, Akt phos inh inactive, GRP78 ERSR act 4.4%, Six1-Eya2 blk inconclusive and CtBP-E1A blk -66.2*.
Screening CN(C)c1ccc(/C=C/C=C2/SC(=S)N(c3ccccc3)C2=O)cc1 returned RGS4 inhibitor -66.3%, Akt phos inh inactive, GRP78 ERSR act 0.6%, Six1-Eya2 blk -68.7* and CtBP-E1A blk -65.8*.
For CC1(C)CC(NC(=O)COc2ccc3ccccc3c2)CC(C)(C)N1 the results were RGS4 inhibitor 1.2%, Akt phos inh -115.1%*, GRP78 ERSR act -3.9%, Six1-Eya2 blk 3.3 and CtBP-E1A blk 1.3.
For COc1ccc(O)c(/C=N/NC(=O)CCC(=O)Nc2ccc(C)cc2)c1 the results were RGS4 inhibitor 8.9%, Akt phos inh inactive, GRP78 ERSR act -3.1% and Six1-Eya2 blk -0.9.
N#C/C(=C\c1ccc(-c2cc(Cl)ccc2Cl)o1)C(=O)Nc1cccc2ncccc12 was read as RGS4 inhibitor 2.99µM* and GRP78 ERSR act -13.3%.
Screening Cc1nc2cc(NC(=O)[C@@H]3C[C@@H](Sc4ccccn4)CN3Cc3cccc(F)c3)ccc2s1 returned GRP78 ERSR act -3.6%.
CC(C)=CCC/C(C)=C\CC/C(C)=C\CC/C(C)=C\CC1=C(C)C(=O)c2ccccc2C1=O was read as GRP78 ERSR act -4.4%.
Screening O=C(C[n+]1cccc2cccc(O)c21)c1ccccc1 returned GRP78 ERSR act -2.8%.
